# Compound activity as filed in PubChem BioAssay.
# AMPAR-TARP mod = modulators of AMPA receptor GluA2-stargazin complexes; HEK293 GluA2+stargazin, membrane potential dye (FDSS), glutamate EC50; hits were called plate by plate, in both directions; AID 1259245; O88602+P19491; calls only at 30 µM; hit rate 3.5% among 40,000;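 active = any of four per-well response measures lying three or more SD from its plate-wide compound average, in either direction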
# GIRK2 act = Activators of human GIRK2-containing channels; P48051; HEK293 GIRK2/NPY4 cells, thallium flux fluorescence; activation (% efficacy), % for hits at 37.5 µM; 34,000 tested, under 10 active; AID 1259324;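 active = primary screen hit, no activity in plain HEK293 cells, and in GIRK2-only cells above 5% efficacy rising with concentration; inactive = the rest, including fluorescent compounds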;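 note: efficacy is normalized control-subtracted fluorescence 15 s after thallium addition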
# Target sequence (P48051 whole entry, looked up): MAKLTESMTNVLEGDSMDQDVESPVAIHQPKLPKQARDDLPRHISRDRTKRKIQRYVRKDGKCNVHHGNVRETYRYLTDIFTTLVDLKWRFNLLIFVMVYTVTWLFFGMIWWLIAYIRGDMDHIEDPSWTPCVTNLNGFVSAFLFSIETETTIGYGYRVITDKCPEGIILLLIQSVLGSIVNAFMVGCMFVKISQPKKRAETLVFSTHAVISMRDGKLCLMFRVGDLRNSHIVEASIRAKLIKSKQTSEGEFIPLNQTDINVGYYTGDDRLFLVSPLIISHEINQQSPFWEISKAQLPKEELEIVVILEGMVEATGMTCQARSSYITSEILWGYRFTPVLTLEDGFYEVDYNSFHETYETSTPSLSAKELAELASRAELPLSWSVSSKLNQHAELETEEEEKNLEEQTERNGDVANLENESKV
# Active calls of the source: *; i = inactive; . = not tested or not shown; + = active, no number. This is one part of a sample in which hits are shown more often than they occur.
SMILES,AMPAR-TARP mod,GIRK2 act
O=C(NCC1(c2cccs2)CC1)Nc1cccc(C(F)(F)F)c1,i,i
COc1ccc(-n2c(C)cn3c4c(=O)n(Cc5cccc(C)c5)c(=O)n(C)c4nc23)cc1,i,.
Cn1cccc(C(=O)NCCCn2cccc2)c1=O,i,i
O=c1c2c3c(sc2ncn1/N=C/c1cccnc1)CCC3,+,.
O=C(c1cccs1)N(CCCn1ccnc1)c1nc2ccccc2s1,i,i
O=S(=O)(NCC#CCN1CCc2ccccc2C1)c1ccc2ccccc2c1,i,i
COc1ccc(C(=O)NCCC2=CCCCC2)cc1,i,i
O=C(CSCc1ccccc1)N1CCN(c2ncnc3c2nnn3-c2ccccc2)CC1,i,.
COc1ccc(Cn2c(C)nc3c(c(=O)c4ccccc4n3C)c2=O)cc1,+,.
Cc1nc(N2CCN(CCO)CC2)nc(Nc2ccc(F)cc2)c1[N+](=O)[O-],+,i
COc1ccc(S(=O)(=O)NCCc2ccc(N(C)C)cc2)cc1Cl,+,.
CCS(=O)(=O)c1cccc(C(=O)N(CCN2CCOCC2)c2nc3c(C)c(C)ccc3s2)c1,+,.
CCN1CC(c2nc3ccccc3n2Cc2ccc(Cl)cc2Cl)CC1=O (stereo not given),+,.
Cc1cc(NC(=O)c2ccccc2Br)n(-c2nc(-c3ccccc3)cs2)n1,.,i
O=C1/C(=C/c2ccccc2Cl)Oc2cc(OC(=O)N3CCOCC3)ccc21,i,.
CCn1c(=NC(=O)c2cccc(S(=O)(=O)C(C)C)c2)sc2cc3c(cc21)OCCO3,i,i
COC(=O)c1c(NC(=O)c2cc(C)no2)sc2c1CC(C)(C)NC2(C)C,.,i
CCc1ccc(NCc2cc3cc4c(cc3n(CC(=O)Nc3ccc(OC)cc3)c2=O)OCCO4)cc1,i,i
Cc1c(C)n2c3c(=O)n(C)c(=O)n(C)c3nc2n1CC(O)CO (stereo not given),+,i
Cn1nccc1C(=O)Nc1nnc(C2CCCCC2)o1,.,i
COc1cccc(C(=O)NCCOc2cccc(C(F)(F)F)c2)c1OC,i,i
CCOc1ccc(N2C(=O)/C(=C/c3ccc4c(c3)OCO4)SC2=S)cc1,i,.
COC(=O)N1CCC(CNC(=O)/C=C/c2cccs2)CC1,i,i
COc1ccc(-c2cc(NS(=O)(=O)c3ccccc3)n(C3CCS(=O)(=O)C3)n2)cc1 (stereo not given),i,i
O=C(NCC1(c2cccs2)CCOCC1)c1cc2ccccc2o1,i,i
SMILES,AMPAR-TARP mod,GIRK2 act
O=C(CCCS(=O)(=O)c1ccc(Cl)cc1)Nc1ccc([N+](=O)[O-])cc1,+,.
CCCN(CCC)S(=O)(=O)c1cc(C(C)C)c(C)cc1OC,i,.
O=C(NCCCN1CCOC(c2ccccc2)C1)C12CC3CC(CC(C3)C1)C2 (stereo not given),i,i
CCN1CCc2c(sc(NC(=O)CSc3ccc(F)cc3)c2-c2nc3ccccc3s2)C1,i,.
Cc1cc(F)ccc1S(=O)(=O)NCC1CCN(C2CCCC2)CC1,i,i
CCCCOC(=O)c1ccc(NC(=O)Cc2cc(-c3cccs3)on2)cc1,i,i
COc1ccc(-c2csc(NC(=O)c3ccc(SC(C)C)cc3)n2)c(OC)c1,+,.
COc1cc(-c2nnc(NC(=O)c3ccn(C)n3)o2)cc(OC)c1OC,i,i
C=CCOC(=O)C1=C(C)NC(=O)NC1c1cccc(Br)c1 (stereo not given),i,.
COc1ccc(-c2csc(NC(=O)c3ccc(S(=O)(=O)C(C)C)cc3)n2)cc1OC,i,.
CC1CCN(CC(O)COCCOc2ccc(Cl)cc2)CC1 (stereo not given),+,.
Cc1c(C)n2c3c(=O)n(CC(N)=O)c(=O)n(C)c3nc2n1-c1ccc(Br)cc1,i,.
Cc1c(Cl)cccc1S(=O)(=O)N1CCC(Cn2c(C)nc3ccccc32)CC1,+,i
NC(=O)CSc1nc(-c2ccccc2)c(NC(=O)c2cccc(Cl)c2)s1,+,i
COc1ccc(-c2ccc(N3CCC(C(=O)NC4CC4)CC3)nn2)cc1,+,i
COc1ccc(CCS(=O)(=O)NCC2CCN(C3CCCC3)CC2)cc1,+,i
O=C(CN1CCN(C(=O)c2ccccc2Cl)CC1)c1cccs1,i,i
O=C(CSc1nc(-c2ccccc2)nc2c1CCCC2)N1CCOCC1,+,.
CC(C)(C)N1CC(c2nc3ccccc3n2Cc2ccc(Cl)cc2)CC1=O (stereo not given),i,.
CSc1cccc2sc(NC(=O)C3CCCCC3)nc12,i,i
CCn1c(=O)c(C(=O)NCc2ccccc2)cc2cccnc21,i,.
CC(=O)N1CCc2c(sc(NC(=O)c3ccn(C)n3)c2-c2nc3ccccc3s2)C1,i,.
